Assay outcomes as filed in PubChem BioAssay.
The list is not random: actives were taken first. Their share in the collection is about 2%.
APOBEC3A inh: human APOBEC3A DNA deaminase inhibition; recombinant A3A, FAM/TAMRA ssDNA deamination fluorescence; P31941; inhibition, % at 20 µM; 0.41% of 330,000 active;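 active = at least 40% inhibition at 20 µM here, with at most 30% in a related deaminase screen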;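 note: plate controls were A3A with DMSO for no effect and wells lacking A3A enzyme for full effect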
Target sequence (P31941 whole entry, looked up): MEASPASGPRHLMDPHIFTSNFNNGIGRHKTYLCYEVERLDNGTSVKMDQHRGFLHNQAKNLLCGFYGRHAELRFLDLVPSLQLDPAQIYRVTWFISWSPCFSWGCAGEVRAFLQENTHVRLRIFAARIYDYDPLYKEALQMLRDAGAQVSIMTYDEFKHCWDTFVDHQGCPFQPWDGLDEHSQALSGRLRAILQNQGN
CTSL1 counter: cathepsin L1 inhibition, PFM18AAP counter-screen; recombinant F. hepatica cathepsin L1, Z-Leu-Arg-MCA fluorescence; AID 1906; inhibition, % at 5.96 µM; 0.49% of 300,000 active;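 active = inhibition above the mean of all tested compounds plus 3 SD, set per screening campaign, cut at about 17% in these data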;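 note: 0% = plate median of test compound wells and 100% = 1 µM Z-Phe-Ala-diazomethylketone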
sPLA2-III inh: Inhibits HGIII-sPLA2 liposome hydrolysis, primary screen | QFRET BODIPY PC-A2 liposome hydrolysis, fluorescence | inhibition, % at 12.2 µM | 0.56% of 370,000 active | AID 743126;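 active = inhibition above mean plus 3 SD of compounds lying within the high and low control bounds, cut at about 19% in these data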;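 note: 0% = median of test compound wells and 100% = no enzyme DMSO wells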
APOBEC3G inh: APOBEC3G (human) deaminase inhibition; recombinant A3G, ssDNA deamination FAM/TAMRA fluorescence; 0.28% of 330,000 active; inhibition, % at 20 µM; Q9HC16;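 active = inhibition of at least 40% at 20 µM, with no more than 30% in the related APOBEC3A deaminase screen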;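 note: plate controls were DMSO wells with A3G for no effect and wells lacking A3G enzyme for full effect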
Target sequence (Q9HC16 whole entry, looked up): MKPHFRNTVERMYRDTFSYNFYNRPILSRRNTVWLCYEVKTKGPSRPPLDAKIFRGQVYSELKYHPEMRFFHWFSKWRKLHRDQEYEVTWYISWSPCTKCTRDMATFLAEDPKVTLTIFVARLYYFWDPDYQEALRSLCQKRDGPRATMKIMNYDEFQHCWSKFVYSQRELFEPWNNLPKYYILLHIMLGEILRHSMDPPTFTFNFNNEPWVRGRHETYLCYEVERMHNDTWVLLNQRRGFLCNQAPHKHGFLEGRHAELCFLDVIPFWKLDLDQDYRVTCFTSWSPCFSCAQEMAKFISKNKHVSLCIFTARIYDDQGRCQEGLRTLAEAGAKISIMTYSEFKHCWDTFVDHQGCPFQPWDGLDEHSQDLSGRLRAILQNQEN
NALP1 inh: NALP1 inhibition; S. cerevisiae NALP1/ASC/caspase-1 growth, X-gal OD620, 72 h; inhibition, % at 10 µM; 0.61% of 280,000 active; AID 2071; in the data active = inhibition mostly above about 24%, no sharp cut-off; inactive = mostly below about 32%
The depositor's hits bear a star.

Screening CCCN(Cc1cc2cc(C)ccc2[nH]c1=O)C(=O)c1cccc([N+](=O)[O-])c1 returned APOBEC3A inh 3.4, CTSL1 counter 18.6*, sPLA2-III inh 2.6, APOBEC3G inh -0.4 and NALP1 inh 3.9.
`O=C(Nc1ccc(-c2cc3ccccc3oc2=O)c(Cl)c1)c1cccnc1` gave APOBEC3A inh 2.2, CTSL1 counter 1.1, sPLA2-III inh 6.8, APOBEC3G inh 4.3 and NALP1 inh 33.4*.
`CCN1CCN(c2ccc(S(=O)(=O)N3CCOCC3)cc2NC(=O)c2cccc([N+](=O)[O-])c2)CC1` gave APOBEC3A inh 1.3, sPLA2-III inh 2.7 and APOBEC3G inh 2.9.
For Cc1ccccc1CS(=O)(=O)c1nnc([C@H](Cc2ccccc2)NC(=O)OC(C)(C)C)o1 the results were APOBEC3A inh -2.0, CTSL1 counter 28.9*, sPLA2-III inh -25.0, APOBEC3G inh -5.5 and NALP1 inh 13.2.
For NC(=S)N/N=C/c1cc([N+](=O)[O-])ccc1OCCOc1ccccc1 the results were APOBEC3A inh -3.6, CTSL1 counter 81.0*, sPLA2-III inh 3.8, APOBEC3G inh -5.8 and NALP1 inh -2.9.
`COc1ccc(Cn2ccc3ccc(-c4ccc5ccn(Cc6ccc(F)cc6)c5c4)cc32)cc1` gave sPLA2-III inh 7.4.
For CCOc1ccc(N2C(=O)C(Cl)=C(Nc3ccccc3O)C2=O)cc1 the results were APOBEC3A inh -9.0, CTSL1 counter 16.8*, sPLA2-III inh -7.4, APOBEC3G inh -8.9 and NALP1 inh 20.4.
Cc1nn(Cc2c(F)c(F)c(F)c(F)c2F)c(C)c1NC(=O)c1ccc(COc2ccc(Cl)cc2Cl)o1 was read as APOBEC3A inh 5.3, CTSL1 counter 17.4*, sPLA2-III inh -21.2, APOBEC3G inh 2.8 and NALP1 inh 38.9.
CC(NO)/C(=N\O)c1cccs1 (stereo not given) was read as APOBEC3A inh -4.2, CTSL1 counter -0.9, sPLA2-III inh 23.6*, APOBEC3G inh -3.8 and NALP1 inh 16.1.
Cc1ccnc(SCc2cc(=O)c(OC(=O)c3ccc([N+](=O)[O-])cc3)co2)n1 was read as sPLA2-III inh 15.8.
`CC(C)(C=O)C1=CC(=O)c2ccccc2C1=O` gave CTSL1 counter -2.3, sPLA2-III inh -4.1 and NALP1 inh 47.7*.
Screening CC(C)CCNc1nc(-c2ccco2)c2c(c1C#N)CCCC2 returned APOBEC3A inh 1.1, CTSL1 counter 18.5*, sPLA2-III inh 1.8, APOBEC3G inh -1.8 and NALP1 inh -1.2.
`Cc1ccc(C(=O)N/C(N)=N/c2nc3ccccc3o2)cc1` gave APOBEC3A inh 0.0, CTSL1 counter 1.3, sPLA2-III inh -1.3, APOBEC3G inh -4.2 and NALP1 inh 0.8.
For CCCCCn1c(=O)[nH]c2cc(C(=O)NCCCN3CCC(C)CC3)ccc2c1=O the results were APOBEC3A inh -2.9, CTSL1 counter -0.9, sPLA2-III inh -3.9, APOBEC3G inh -3.5 and NALP1 inh 31.8*.
For CCOc1c(S(=O)(=O)N2CCCC2)ccc(Cl)c1Cl the results were APOBEC3A inh 3.9, CTSL1 counter 1.4, sPLA2-III inh -6.5, APOBEC3G inh -1.4 and NALP1 inh 41.4*.
COc1cc2c3nnc(-c4ccc(F)cc4)c-3cn(Cc3cccc(F)c3)c2cc1OC was read as APOBEC3A inh 3.2, CTSL1 counter 63.0*, APOBEC3G inh -3.4 and NALP1 inh -4.8.
S=c1[nH]nc(-c2ccccn2)n1/N=C/c1cccs1 was read as APOBEC3A inh -2.0, CTSL1 counter -3.6, sPLA2-III inh -0.6, APOBEC3G inh -11.7 and NALP1 inh 25.3.
`FC(F)(F)c1ccccc1NC(=S)OCCN1CCCC12CCC(c1ccccc1)CC2` (stereo not given) gave sPLA2-III inh 5.2.
Screening CC(=O)OCC1=C(C(=O)O)N2C(=O)[C@@H](NC(=O)Cc3cccs3)[C@H]2SC1 returned APOBEC3A inh 27.6, CTSL1 counter 0.5, sPLA2-III inh -5.4, APOBEC3G inh 19.5 and NALP1 inh 135.8*.
O=C(C(=O)N1CCCCCC1)c1c[nH]c2ccccc12 was read as APOBEC3A inh -4.0, sPLA2-III inh -1.9, APOBEC3G inh -3.7 and NALP1 inh 7.3.
For CCOC(=O)c1c(-c2ccco2)csc1NC(=O)COC(=O)c1cnc(C)cn1 the results were APOBEC3A inh 6.8, CTSL1 counter 30.8*, sPLA2-III inh -5.2 and APOBEC3G inh 5.0.
For CC1CC(C)(C)NC(=S)N1CCC(=O)N1c2ccccc2CC1C (stereo not given) the results were APOBEC3A inh 3.1, CTSL1 counter 2.8, sPLA2-III inh 13.7, APOBEC3G inh -4.7 and NALP1 inh 0.4.
`N=c1c(-c2nc3ccccc3[nH]2)cc(C(=O)c2ccco2)nn1-c1ccccc1` gave APOBEC3A inh 3.1, CTSL1 counter 9.7, sPLA2-III inh 24.5*, APOBEC3G inh -6.4 and NALP1 inh 36.3.
Screening Cc1ccc(S(=O)(=O)/N=C2\C=C(Nc3ccc(O)cc3)C(=O)c3ccccc32)cc1 returned APOBEC3A inh -1.1 and APOBEC3G inh -5.3.
Screening CN(C)c1ccc(/C=C/c2cc[n+](C)cc2)cc1 returned APOBEC3A inh 38.8, CTSL1 counter 4.1, sPLA2-III inh -3.9, APOBEC3G inh 10.7 and NALP1 inh -1.7.
CC(C)C(C(=O)C=[N+]=[N-])N1C(=O)c2ccccc2C1=O (stereo not given) was read as APOBEC3A inh 1.2, CTSL1 counter 20.9*, sPLA2-III inh 0.3, APOBEC3G inh 0.7 and NALP1 inh 3.1.
Screening CCOC(=O)[C@]12CCCC=C1N(CCCOC)C(=O)[C@@H]2CC(=O)NCCCCc1ccccc1 returned sPLA2-III inh -9.3.
CCOC(=O)C1C[C@@H](O)C=CC1=O (stereo not given in full) was read as sPLA2-III inh 4.7.
For O=C(c1cccc(S(=O)(=O)N2CCCCCC2)c1)N1CCN(c2ccccc2F)CC1 the results were APOBEC3A inh -3.0, CTSL1 counter 0.8, sPLA2-III inh -13.8, APOBEC3G inh -8.1 and NALP1 inh 19.0.
Screening CC(C)Oc1ccc(S(=O)(=O)N2CCCCCC2)c2ccccc12 returned sPLA2-III inh 2.8.
`Cc1cc(C)cc(C(=O)OCCN2CCN(C3CN(Cc4cn(Cc5ccc([N+](=O)[O-])cc5)nn4)S(=O)(=O)C3)CC2)c1` (stereo not given) gave sPLA2-III inh -3.0.
NNC(=S)NCc1cccnc1 was read as APOBEC3A inh -1.4, CTSL1 counter -0.6, sPLA2-III inh 5.2, APOBEC3G inh -6.9 and NALP1 inh 73.8*.
Screening O=C(CCl)Nc1ccccc1Sc1ccc(Cl)cc1 returned APOBEC3A inh 2.2, CTSL1 counter 20.8*, sPLA2-III inh 10.0, APOBEC3G inh -3.9 and NALP1 inh -10.5.
Screening O=C(NC1CCCCN(Cc2cccc(C(F)(F)F)c2)C1=O)c1c(F)cccc1F (stereo not given) returned sPLA2-III inh 1.1.
COc1ccccc1CN1C[C@@H]2C[C@@H](C3=Cc4cc(Cl)ccc4OC3)N3CCC[C@@]23C1=O was read as APOBEC3A inh 0.3, CTSL1 counter -0.1, sPLA2-III inh -13.3, APOBEC3G inh -0.1 and NALP1 inh 25.8*.
